This is an account of results in PubChem BioAssay.

The source made the active and inactive calls.

Experiment [1] relates to Plasmodium falciparum Sir2 (PF13_0152, Sir2A). Put plainly: Plasmodium falciparum Sir2A binding compounds – biochemical, small-molecule microarray, 635 nm fluorescence, primary screen (AID 1098).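 Further: score merges spot fluorescence intensity with its signal-to-noise ratio.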 To be noted: fluorescence 635 nm, higher = more signal.
The nature of experiment [2]: probe aDKK1 binding to arrayed compounds – biochemical, biotinylated probe, 635/667 nm fluorescence, primary screen (AID 1099).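 Further: score merges 667nm spot fluorescence with signal to noise across triplicate slides.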 To be noted: small-molecule microarray, higher = more signal.
The nature of experiment [3]: probe aCHRDL2 binding to arrayed compounds – biochemical, biotinylated probe, 635/667 nm fluorescence, primary screen (AID 1100). Conditions: small-molecule microarray, higher = more signal.
Experiment [4] can be described thus: change in splice reporter luminescence, either direction, cell-based, HEK293, spliceosome inhibition project, primary screen (AID 1101).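 Further: HEK293 cells carrying a splicing-competent luciferase reporter gene; test concentration not given here.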 Conditions: HEK293 splicing luciferase reporter, 24 h, higher = more signal, called active from +8 up or from −8 down.
Experiment [5] addresses Fibroblast growth factor 10 (Homo sapiens) (UniProt O15520). The experiment can be described thus: compounds binding fibroblast growth factor 10 – biochemical, small-molecule microarray, 635 nm fluorescence, primary screen (AID 1102). Conditions: FGF10 binding, fluorescence 635 nm, higher = more signal.
For experiment [6], the system named is glycogen synthase kinase-3 (GSK3A per assay name; protocol says GSK3B). The experiment can be described thus: compounds binding glycogen synthase kinase-3 – biochemical, small-molecule microarray, 635 nm fluorescence, GSK3A, primary screen (AID 1103). Further: the record names both GSK3A and GSK3B. To be noted: fluorescence 635 nm, higher = more signal.
Experiment [7] concerns the target Epidermal growth factor receptor (Homo sapiens) (UniProt P00533). Put plainly: compounds binding epidermal growth factor receptor – biochemical, small-molecule microarray, 635 nm fluorescence, primary screen (AID 1104).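 Further: score merges 667 nm emission intensity with spot signal to noise over triplicate slides.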 To be noted: EGFR binding, higher = more signal.
The target in experiment [8] is Follistatin-related protein 3 (Homo sapiens) (UniProt O95633). Put plainly: compounds binding follistatin-related protein 3 – biochemical, small-molecule microarray, 635 nm fluorescence, primary screen (AID 1105).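 Further: score merges emission near 667 nm and signal to noise per printed spot across three slides.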 To be noted: FSTL3 binding, higher = more signal.
Chain of Follistatin-related protein 3 (Homo sapiens) (O95633 whole entry, looked up): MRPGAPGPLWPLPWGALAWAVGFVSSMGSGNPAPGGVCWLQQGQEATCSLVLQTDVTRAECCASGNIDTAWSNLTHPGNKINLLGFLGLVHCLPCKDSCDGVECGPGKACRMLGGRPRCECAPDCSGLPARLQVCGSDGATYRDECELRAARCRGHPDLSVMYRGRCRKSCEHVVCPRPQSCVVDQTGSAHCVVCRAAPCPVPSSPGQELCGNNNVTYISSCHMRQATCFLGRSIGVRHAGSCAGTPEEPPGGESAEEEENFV
Experiment [9] addresses Dickkopf-related protein 1 (Homo sapiens) (UniProt O94907). The experiment can be described thus: small molecules binding DKK1 protein – biochemical, small-molecule microarray, 635 nm fluorescence scan, primary screen (AID 1106).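 Further: score merges emission near 667 nm with signal to noise over three replicate slides.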 Conditions: higher = more signal.
For experiment [10], the system named is Inhibin beta A chain (activin A). The experiment can be described thus: small molecules binding activin A – biochemical, small-molecule microarray, 635 nm fluorescence scan, primary screen (AID 1107).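 Further: mouse activin A protein probed at 4.33 µg/mL on printed slides; score merges bound-protein fluorescence near 667 nm with spot signal-to-noise.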 To be noted: INHBA, higher = more signal.
The test system of experiment [11] is Human papillomavirus type 1a protein E7 (residues 44-93). Put plainly: small molecules binding HPV E7 44-93 – biochemical, small-molecule microarray, residues 44-93, 635 nm fluorescence, primary screen (AID 1108).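 Further: E7 fragment applied at 1 µg/mL in TBST for 1 h at 4 C; score combines spot fluorescence with its signal to noise ratio.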 To be noted: fluorescence 635 nm, higher = more signal.
The nature of experiment [12]: hepatitis C replication reporter changes, two-sided – Huh7 cells, luciferase reporter, HCV replication inhibitor project, primary screen (AID 1109).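 Further: huh7 hepatoma cells harbouring a luciferase neomycin HCV replicon reporter; luciferase luminescence as measure of HCV replicon replication; test concentration not given here.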 To be noted: Huh7 HCV replicon luciferase reporter, 48 h; higher = more signal. Background: A reporter such as luciferase makes a cellular process visible.
For experiment [13], the target named is Left-right determination factor 2 (Homo sapiens) (UniProt O00292). Put plainly: small molecules binding LEFTY2 protein – biochemical, small-molecule microarray, 635 nm fluorescence scan, primary screen (AID 1110). Conditions: higher = more signal.
Chain of Left-right determination factor 2 (Homo sapiens) (O00292 whole entry, looked up): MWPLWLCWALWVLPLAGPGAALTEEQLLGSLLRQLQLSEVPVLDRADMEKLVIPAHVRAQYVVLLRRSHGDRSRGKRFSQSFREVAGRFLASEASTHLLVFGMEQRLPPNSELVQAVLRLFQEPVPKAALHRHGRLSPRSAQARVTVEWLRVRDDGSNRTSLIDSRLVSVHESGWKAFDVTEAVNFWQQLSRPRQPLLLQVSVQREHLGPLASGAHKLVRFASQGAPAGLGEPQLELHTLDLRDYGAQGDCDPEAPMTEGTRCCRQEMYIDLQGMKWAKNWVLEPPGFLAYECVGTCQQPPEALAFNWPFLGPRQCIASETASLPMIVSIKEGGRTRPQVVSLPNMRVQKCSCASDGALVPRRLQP
Experiment [14] concerns the target Calmodulin-1 (Homo sapiens) (UniProt P0DP23). The experiment can be described thus: small molecules binding calmodulin-1 with EGTA – biochemical, small-molecule microarray, Cy5-labelled CALM1, profiling panel (AID 1111).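 Further: labelled calmodulin applied in Tris saline Tween buffer holding calcium plus EGTA and DTT.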 Conditions: Cy5-CALM1 binding fluorescence, higher = more signal.
The target is the same in experiment [15]. Put plainly: small molecules binding Ca-loaded calmodulin-1 – biochemical, small-molecule microarray, Cy5-labelled CALM1, plus calcium, artefact control for SMM control-protein annotation, profiling panel (AID 1112).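 Further: score merges spot fluorescence with signal to noise from triplicate slides.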 Conditions: Cy5-CALM1 binding fluorescence, higher = more signal.
Experiment [16] is described as follows: probe aWnt5a binding to arrayed compounds – biochemical, biotinylated probe, 635/667 nm fluorescence, primary screen (AID 1113).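 Further: score merges 667 nm fluorescence intensity with signal-to-noise per printed feature.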 To be noted: small-molecule microarray, higher = more signal.
The nature of experiment [17]: probe aShh binding to arrayed compounds – biochemical, biotinylated probe, 635/667 nm fluorescence, primary screen (AID 1114).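 Further: probe is biotin-labelled aShh protein from a stem cell growth factor screen; measures binding of labelled protein to compounds printed on the slide; score merges feature fluorescence at 667 nm with signal-to-noise.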 Conditions: small-molecule microarray, higher = more signal.
The nature of experiment [18]: probe aNog binding to arrayed compounds – biochemical, biotinylated probe, 635/667 nm fluorescence, primary screen (AID 1115).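 Further: probe is biotinylated aNog protein used at 0.15 µg/mL for 1 h at 4 C; z-score combines 667 nm fluorescence of each spot with its signal to noise.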 To be noted: small-molecule microarray, higher = more signal.
Experiment [19] deals with Torsin-1A-interacting protein 1 (Homo sapiens) (UniProt Q5JTV8). The experiment can be described thus: compound microarray binding of lysate hLAP1 – cell lysate, small-molecule microarray, COS7 lysate, 635/667 nm fluorescence, primary screen (AID 1116). Conditions: 635 nm fluorescence, higher = more signal.
Chain of Torsin-1A-interacting protein 1 (Homo sapiens) (Q5JTV8 whole entry, looked up): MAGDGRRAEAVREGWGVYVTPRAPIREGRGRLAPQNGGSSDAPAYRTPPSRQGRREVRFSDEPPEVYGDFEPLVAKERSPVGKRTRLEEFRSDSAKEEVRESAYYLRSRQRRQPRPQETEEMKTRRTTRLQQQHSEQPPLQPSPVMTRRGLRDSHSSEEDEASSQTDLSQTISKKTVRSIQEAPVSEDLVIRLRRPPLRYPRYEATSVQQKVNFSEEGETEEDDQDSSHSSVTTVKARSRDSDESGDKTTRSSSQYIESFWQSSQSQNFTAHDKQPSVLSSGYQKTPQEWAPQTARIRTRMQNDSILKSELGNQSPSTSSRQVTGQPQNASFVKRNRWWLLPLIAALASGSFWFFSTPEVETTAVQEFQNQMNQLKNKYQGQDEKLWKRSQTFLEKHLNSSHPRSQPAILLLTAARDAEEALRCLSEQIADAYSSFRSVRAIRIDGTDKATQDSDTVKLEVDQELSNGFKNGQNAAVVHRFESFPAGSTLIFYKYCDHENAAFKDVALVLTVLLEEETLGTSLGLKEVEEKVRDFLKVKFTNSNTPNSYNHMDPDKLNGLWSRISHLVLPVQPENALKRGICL
The target in experiment [20] is Alpha-bungarotoxin (Bungarus multicinctus) (UniProt P60615). The experiment can be described thus: compounds binding labelled alpha-BTX control protein – biochemical, small-molecule microarray, Alexa647 label, 635/667 nm fluorescence, artefact control for SMM control protein annotation, profiling panel (AID 1117). Conditions: alpha-BTX-A647 binding fluorescence, higher = more signal.
Chain of Alpha-bungarotoxin (Bungarus multicinctus) (P60615 whole entry, looked up): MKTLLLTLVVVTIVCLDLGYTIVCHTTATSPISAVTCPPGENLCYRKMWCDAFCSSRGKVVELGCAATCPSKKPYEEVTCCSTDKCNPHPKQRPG

Chain of Fibroblast growth factor 10 (Homo sapiens) (O15520 whole entry, looked up): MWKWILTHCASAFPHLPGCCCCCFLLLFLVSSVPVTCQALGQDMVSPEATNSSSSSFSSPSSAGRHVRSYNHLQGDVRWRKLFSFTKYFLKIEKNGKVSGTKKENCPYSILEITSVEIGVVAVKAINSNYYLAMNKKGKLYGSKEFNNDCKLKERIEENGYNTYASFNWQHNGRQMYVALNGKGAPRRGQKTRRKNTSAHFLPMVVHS
Chain of Epidermal growth factor receptor (Homo sapiens) (P00533 whole entry, looked up): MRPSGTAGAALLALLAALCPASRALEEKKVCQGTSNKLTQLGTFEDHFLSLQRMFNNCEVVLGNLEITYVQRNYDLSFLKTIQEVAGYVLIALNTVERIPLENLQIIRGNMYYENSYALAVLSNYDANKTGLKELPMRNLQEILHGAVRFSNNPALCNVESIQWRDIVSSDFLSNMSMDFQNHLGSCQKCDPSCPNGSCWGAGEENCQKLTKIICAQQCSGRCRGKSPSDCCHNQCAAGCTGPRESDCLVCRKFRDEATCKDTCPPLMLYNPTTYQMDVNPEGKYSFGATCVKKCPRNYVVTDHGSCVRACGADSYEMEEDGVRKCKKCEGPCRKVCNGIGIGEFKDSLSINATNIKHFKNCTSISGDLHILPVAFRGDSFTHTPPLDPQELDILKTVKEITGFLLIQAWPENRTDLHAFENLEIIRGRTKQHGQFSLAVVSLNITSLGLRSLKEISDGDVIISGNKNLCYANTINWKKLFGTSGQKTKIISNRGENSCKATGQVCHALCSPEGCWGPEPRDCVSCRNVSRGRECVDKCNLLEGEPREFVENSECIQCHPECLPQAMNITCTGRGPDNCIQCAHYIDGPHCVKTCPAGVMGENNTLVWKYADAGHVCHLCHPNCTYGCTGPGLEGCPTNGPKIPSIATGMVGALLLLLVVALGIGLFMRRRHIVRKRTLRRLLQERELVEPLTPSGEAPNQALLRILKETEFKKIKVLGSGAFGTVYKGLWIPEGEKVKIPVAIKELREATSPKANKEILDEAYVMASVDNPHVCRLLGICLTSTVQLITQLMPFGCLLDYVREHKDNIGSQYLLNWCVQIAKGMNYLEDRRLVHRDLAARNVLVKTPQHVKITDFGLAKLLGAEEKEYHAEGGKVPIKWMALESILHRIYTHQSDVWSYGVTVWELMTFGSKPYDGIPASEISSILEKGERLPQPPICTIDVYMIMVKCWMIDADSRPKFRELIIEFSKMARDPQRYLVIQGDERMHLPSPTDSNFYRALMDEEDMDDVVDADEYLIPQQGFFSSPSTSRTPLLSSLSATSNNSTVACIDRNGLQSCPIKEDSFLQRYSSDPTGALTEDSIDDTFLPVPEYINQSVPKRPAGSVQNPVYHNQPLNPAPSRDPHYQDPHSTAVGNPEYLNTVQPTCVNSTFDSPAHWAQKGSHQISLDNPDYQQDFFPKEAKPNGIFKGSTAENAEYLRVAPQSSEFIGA
Chain of Dickkopf-related protein 1 (Homo sapiens) (O94907 whole entry, looked up): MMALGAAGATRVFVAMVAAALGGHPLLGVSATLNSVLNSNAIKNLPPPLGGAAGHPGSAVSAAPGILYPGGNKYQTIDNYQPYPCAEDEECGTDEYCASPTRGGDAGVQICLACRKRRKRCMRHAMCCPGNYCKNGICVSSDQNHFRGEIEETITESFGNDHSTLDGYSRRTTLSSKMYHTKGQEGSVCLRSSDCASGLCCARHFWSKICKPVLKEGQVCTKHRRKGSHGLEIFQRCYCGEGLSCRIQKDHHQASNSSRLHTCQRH

`O=c1cccc(-c2cccc3ccccc23)o1`: the composite z-score in [1] is 1.06; in experiment [2], 0.849; in experiment [3] it was 1.23; in experiment [5] it was -0.52; in [6], -0.274; in [7], -1.18. Besides, the composite z-score in experiment [8] is -0.218; in experiment [9] it was -0.951; in experiment [10], 1.46; in experiment [11] it was -0.285; in [13] it was -0.905; in experiment [14] it was 0.088. Besides, the composite z-score in experiment [15] is 0.33; in experiment [16], -0.0751; in [17], -0.138; in experiment [18], 1.25; in [19] it was 0.78; in experiment [20] it was 0.541. The z-score in experiment [4] was 0.873 (inactive); in experiment [12], -0.497.
Turning to `O=C1O[C@H](c2ccccc2)[C@H](c2ccccc2)N2[C@H]1[C@@H](C(=O)NC[C@H](O)c1ccccc1)[C@]1(C(=O)Nc3ccc(C#CC4(O)CCCCCC4)cc31)[C@H]2c1ccccc1OCCO`, the composite z-score in experiment [1] is 1.51; in experiment [2] it was -0.26; in experiment [3], -0.313; in experiment [5], 1.17; in [6] it was 1.16; in experiment [7], -0.028. In addition, the composite z-score in [8] was 0.948; in experiment [9], 0.178; in [10] it was 0.048; in experiment [11], 1.36; in experiment [13] it was -0.0569; in experiment [14] it was 0.9. The composite z-score in experiment [15] is 0.26; in experiment [16], -0.145; in experiment [17], 0.147; in [18], 0.52; in experiment [19], 0.791; in experiment [20], 0.837. Further, the results for the z-score in experiment [4] and in experiment [12] were -1.11 (inactive) and -3.12, respectively.
As to `C=C[C@H](C)[C@H](OC(=O)Nc1ccc(OC)cc1)c1ccc(O)c2ccccc12`, the composite z-score in [1] was 0.443; in [2], -0.26; in experiment [3], 0.242; in experiment [5], 0.111; in [6], -0.667; in [7] it was -0.587. Further, the composite z-score was 0.0608 in [8]; -0.0641 in experiment [9]; 0.997 in [10]; -0.942 in experiment [11]; -0.654 in experiment [13]; -1.38 in experiment [14]. The composite z-score was -0.881 in [15]; -0.129 in experiment [16]; -0.0709 in experiment [17]; -0.0691 in [18]; 0.041 in experiment [19]; -0.596 in experiment [20]. The z-score in [4] is -0.632 (inactive); in experiment [12], -3.3.
On to `O=C(NCC(F)(F)F)[C@@H]1c2ccccc2C(=O)N(Cc2ccccc2)[C@H]1c1ccc(CO)cc1`, for which the composite z-score is 1.68 in [1]; 0.443 in experiment [2]; 1.05 in [3]; -0.308 in experiment [5]; -0.409 in [6]; -1.31 in experiment [7]. Further, the composite z-score in experiment [8] is -1.12; in experiment [9], -1.46; in [10], -0.296; in experiment [11], 0.337; in experiment [13], -1.78; in experiment [14], -0.189. Besides, the composite z-score is 0.621 in experiment [15]; -0.158 in [16]; -0.0849 in experiment [17]; 0.0056 in experiment [18]; -0.236 in [19]; -0.846 in experiment [20]. The z-score was 0.999 (inactive) in [4] and -0.32 in experiment [12].
On to `COCCCNC(=O)[C@]1(Cc2ccccc2N=[N+]=[N-])N=C(c2ccc(OCCCO)cc2)O[C@@H]1c1ccccc1CN=[N+]=[N-]`, for which the composite z-score in [1] stood at 1.09; in experiment [2] it was 1.2; in [3], 1.01; in [5] it was 1.26; in [6], 0.644; in experiment [7] it was 0.504. Further, the composite z-score in [8] came to 0.912; in experiment [9] it was 0.318; in [10], 0.928; in experiment [11], 1.45; in experiment [13], 0.331; in experiment [14], 1.5. In addition, the composite z-score in experiment [15] was found to be 0.813; in experiment [16], 0.0952; in experiment [17], 0.496; in experiment [18], 0.555; in experiment [19], 1.39; in [20] it was 1.01. Besides, the z-score in experiment [4] is -0.4 (inactive); in [12] it was -3.09.
